Shown are actives, neighbours in structure and some others; about 5.2% of the full set was active somewhere.
TrxR1 substrate: qHTS Assay for Substrates of Mammalian Selenoprotein Thioredoxin Reductase 1 (TrxR1): qHTS. purified TrxR1 substrate turnover, NADPH consumption readout. Potency, µM (highest dose often 114 µM), for the others: at the top dose activity change, negative = substrate turnover. hit rate 0.01% among 390,000; also: nearly all actives have a fitted effect of over 50% in size
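Rat TrxR1, dispensed at 90 nM, was prereduced with 400 uM NADPH (final) for 5 min at ~22 deg C, then incubated with compound 15 min before 400 uM selenite. A first-read NADPH fluorescence drop versus no-compound background flagged substrates.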
Sfp PPTase inh: qHTS Assay for Inhibitors of Bacillus subtilis Sfp phosphopantetheinyl transferase (PPTase). 4'-phosphopantetheinyl transferase ffp (Bacillus subtilis), Q9F4F7. Biochemical Sfp PPTase activity, qHTS. Potency, µM, inactives show largest response in the series, negative = inhibition, usual class: inhibitors. hit rate 3.5% among 310,000;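 also: the enzyme is Sfp with the accession as filed and its product quenches rhodamine fluorescence; 0% = enzyme reaction without inhibitor and -100% = no enzyme wells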
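Compounds were incubated with enzyme (final 15 nM) for 15 min at room temperature before substrate addition started the reaction. Fluorescence at 525 nm excitation, 598 nm emission was recorded immediately and after 30 minutes.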
IDH1 R132H inh: qHTS for Inhibitors of mutant isocitrate dehydrogenase 1 (IDH1): qHTS; Isocitrate dehydrogenase [NADP] cytoplasmic (Homo sapiens), O75874; IDH1-R132H enzyme, NADPH consumption, diaphorase/resazurin fluorescence; Potency, µM (doses to about 76.6 µM), for the others: at the top dose activity change, negative = inhibition, most hits filed as inhibitors; hit rate 0.093% among 390,000; also: nearly all actives have a fitted effect of over 65% in size
Target sequence (O75874 whole entry R132H, stated change not applied): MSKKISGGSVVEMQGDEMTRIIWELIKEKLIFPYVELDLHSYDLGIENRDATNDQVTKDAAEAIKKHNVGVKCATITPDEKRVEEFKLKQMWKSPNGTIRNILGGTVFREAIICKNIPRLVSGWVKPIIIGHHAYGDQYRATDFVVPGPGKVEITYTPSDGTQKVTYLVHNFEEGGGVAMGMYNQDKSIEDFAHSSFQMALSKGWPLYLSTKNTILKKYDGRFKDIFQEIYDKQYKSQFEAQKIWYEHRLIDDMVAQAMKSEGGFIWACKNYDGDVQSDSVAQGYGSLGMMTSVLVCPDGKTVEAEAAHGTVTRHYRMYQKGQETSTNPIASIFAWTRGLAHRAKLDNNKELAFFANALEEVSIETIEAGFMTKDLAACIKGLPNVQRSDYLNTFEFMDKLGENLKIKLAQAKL
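IDH1-R132H (0.5 ug/mL dispensed) in pH 7.5 Tris buffer was preincubated 30 min with compound, then given a substrate mix of 0.016 mM NADPH and 2 mM alpha-KG for 80 min at room temperature; remaining NADPH was read by diaphorase/resazurin fluorescence.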
PLK1 PBD block: qHTS for Inhibitors of PLK1-PDB (polo-like kinase 1 - polo-box domain): Primary Screen | Serine/threonine-protein kinase PLK1 (Homo sapiens), P53350 | Plk1 PBD binding of FITC phosphopeptide, fluorescence polarization | Potency, µM, without a hit: max response, negative = inhibition, usual class: inhibitors | hit rate 2.8% among 360,000; also: series mostly up to about 57 µM; nearly all actives have a fitted effect of over 65% in size
VDR inhibitor: Inhibitors of the vitamin D receptor (VDR): qHTS; Potency, µM, for inactives: max response, negative = inhibition, usual class: inhibitors; Vitamin D3 receptor (Homo sapiens), P11473; hit rate 0.93% among 400,000; VDR-SRC2-3 peptide fluorescence polarization, 2 h
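Measured by FP: displacement of SRC2-3 coactivator peptide from VDR by library compounds, following a two-hour ambient incubation.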
TrxR1 inh: qHTS Assay for Inhibitors of Mammalian Selenoprotein Thioredoxin Reductase 1 (TrxR1): qHTS; Thioredoxin reductase 1, cytoplasmic (Rattus norvegicus), O89049; recombinant rTrxR1, NADPH fluorescence consumption, selenite substrate; Potency, µM (highest dose often 114 µM), inactives show at the highest dose activity change, negative = inhibition, usual class: inhibitors; hit rate 1% among 390,000; AID 588453, 2011; also: nearly all actives have a fitted effect of over 65% in size
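Rat TrxR1 (90 nM in the dispensed reagent) was pre-reduced with 400 uM NADPH for 5 min at room temperature, then incubated with compound for 15 min. After 400 uM selenite was added, NADPH fluorescence (Ex 340/Em 450 nm) was followed for 8 min.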
An asterisk follows results filed as active; u = inconclusive; x = no result shown; [ ] = another dose, or the depositor's remark. Calls follow the shape of the dose curve; as a rule, active = well fitted curve in the direction sought with a large enough effect; inconclusive = small, poorly fitted or top-dose-only effect, or another doubt; inactive = no such curve, though single readings can be large; an effect the other way counts as inactive or inconclusive. Unless noted, % is scaled to controls: 0 for no effect and ±100 for the full control effect; potency is read from the fitted curve at half-maximal effect.

SMILES | TrxR1 substrate | Sfp PPTase inh | IDH1 R132H inh | PLK1 PBD block | VDR inhibitor | TrxR1 inh
CN(C)S(=O)(=O)c1cccc(C(=O)C2=C3SC=C(c4ccccc4)N3CC2)c1 | 3% | 56µM* | -12% | u | 2% | u
Cc1ccc2[nH]c(=O)c(CN(Cc3ccccc3)Cc3nnnn3Cc3ccco3)cc2c1 | -3%[0.0914 µM] | x | x | x | -17% | -28%
O=C(Nc1cc(N2CCCCC2)ncn1)c1ccc(F)cc1 | -14% | 16% | -6% | 30µM* | -17% | -13%
C=CCOc1ccc(/C=C2\SC(=S)N(C(C(=O)O)c3ccccc3)C2=O)cc1 (stereo not drawn) | -5% | -9% | 3% | 30µM* | 79µM* | 15%
C=CC(=O)c1ccc(CCCCCC)cc1 | 17%[57.1 µM] | u | x | x | 40µM* | 13µM*
O=C1C=CC2=C3c4cc(O)c(O)cc4C[C@]3(O)COC2=C1 | x | -109% | x | x | 11µM* | x
CN(C)c1cncc(C(=O)O)c1 | 18% | 56µM* | -6% | 2% | 4% | 12%
COC(=O)c1ccc(CN(c2ccc(C)cc2)S(=O)(=O)c2ccc3c(c2)OCCO3)o1 | 7%[57.1 µM] | -1% | 1% | 3µM* | -19% | 17%[57.1 µM]
COc1ccc(/C=N/Nc2ccccn2)cc1OC | -3% | 56µM* | -3% | 5% | -12% | 11%
COC(=O)c1ccn(CSc2cc(Cl)ccc2Cl)n1 | -7% | x | 20% | 24µM* | -19% | 14%
COc1c(CC(=O)c2cc3c(cc2O)OC(C)(C)C(O)C3)ccc2c1C=CC(C)(C)O2 (stereo not drawn) | x | -13% | x | x | 0% | x
CN(CC(=O)Nc1cccc(F)c1)C(=O)Cn1c(=O)cnc2ccccc21 | 0% | x | 6% | 3% | 4% | 6%
Cc1ccc(-c2nnn(CC(=O)N(CC3CCCO3)C(C(=O)NC3CCCC3)c3ccc(F)cc3)n2)o1 (stereo not drawn) | -2% | 12% | -1% | -5% | -4% | -59%[57.1 µM]
O=C(CCN1CCCCC1)c1ccc2c(c1)OCO2 | -6% | u | 8% | u | 45µM* | u
Cc1cc(=O)oc2cc(OC(=O)CCN3C(=O)c4ccccc4C3=O)ccc12 | 263% | 2% | 1% | -19% | -17% | 40µM*
Cc1cccc2cc(C#N)c(N3CCC(O)CC3)nc12 | 16% | 7% | 8% | -9% | -4% | 32%
O=C(NNC(=O)C1C2C=CC(C2)C1C(=O)O)c1ccccc1 (stereo not drawn) | -3% | u | -7% | -7% | 11% | 10%
COc1cc2c(cc1OC)C1O[C@](c3ccsc3)(C2)OC2=C1C(=O)CC(C)(C)C2 | x | -10% | x | x | x | x
O=C(Cc1ccc(Cl)cc1)NN1C(=O)c2ccccc2C1=O | 5% | 9% | 1% | 27µM* | -17% | 19%
COCCn1c(SCC(=O)c2ccc(Cl)cc2)nnc1C(C)C | 8% | 79µM* | -4% | u | u | 6.3µM*
CC(C)CO/N=C1/C[C@@H](O)[C@@H](O)[C@@H]2[C@@H]3C(=O)N(Cc4ccccc4)C(=O)[C@H]3CC[C@@H]12 | x | 14% | x | x | x | x
CC(=O)Oc1ccccc1C(=O)C=Cc1cccc([N+](=O)[O-])c1 | -4% | x | 2% | u | 22µM* | 25µM*
Cc1ccc(S(=O)(=O)N2C[C@H]3[C@H]4C(=O)N(c5ccccc5)C(=O)[C@H]4C[C@H](OC(=O)NC4CCCC4)[C@@]3(O)C2)cc1 | x | x | 11% | -4% | x | x
CN1CCN(CC(=O)Nc2ccccc2Sc2ccccc2)CC1 | 7%[57.1 µM] | 79µM* | 15% | -11% | -5% | 24%[57.1 µM]
COCCn1c(C)cc(/C=C(\C#N)C(=O)OC(C)C(=O)Nc2ccc(NC(C)=O)cc2)c1C (stereo not drawn) | 18%[57.1 µM] | x | 0% | 8% | 21% | 10%[57.1 µM]
SMILES | TrxR1 substrate | Sfp PPTase inh | IDH1 R132H inh | PLK1 PBD block | VDR inhibitor | TrxR1 inh
Oc1ccccc1/C=N/n1c(COc2ccccc2)n[nH]c1=S | 7%[57.1 µM] | u | 16% | u | -2% | u
Cc1ccc2nc(SCc3nc4ccccc4c(=O)[nH]3)[nH]c2c1 | 2%[57.1 µM] | 45µM* | 12% | u | u | 15%[57.1 µM]
COc1cc(/C=C2/CCCC(C(=O)C(F)(F)F)=C2O)ccc1O | 0% | -29% | -13% | -6% | -3% | u
NC(=O)c1cccnc1Oc1ccc(Cl)cc1 | 3%[57.1 µM] | -27% | 0% | -1% | 1% | 12%[57.1 µM]
Cc1cccc(NC(=O)Nc2cccs2)c1C | 4% | x | x | x | 1% | 1%
CC1=Nc2ccccc2/C1=C(/C)c1c(C)[nH]c2ccccc12 | -3% | x | x | x | x | 1%
O=C(O)c1ccc2cccnc2n1 | 10%[57.1 µM] | -59% | 13% | -16% | 9% | 12%[57.1 µM]
CCOC(=O)CN(C(=O)c1snc(C(N)=O)c1N)C(C(=O)NCCC(C)C)c1ccc(C)cc1 (stereo not drawn) | x | x | -7% | -1% | x | x
Clc1ccccc1-c1nn2c(COc3ccccc3)nnc2s1 | 2%[57.1 µM] | u | -3% | u | -9% | -9%
Nc1c(Cl)ncnc1N/N=C/c1ccc(O)cc1 | -10% | 56µM* | 6% | -8% | -1% | -18%
COc1cccc(NS(=O)(=O)c2ccc3c(c2)C2C=CCC2C(c2ccc(C(=O)O)cc2)N3)c1 (stereo not drawn) | -10% | 32µM* | -8% | u | u | 40µM*
Cc1ccc(-c2cc(C(=O)OCC(=O)N(C)C3CCS(=O)(=O)C3)c3ccccc3n2)o1 (stereo not drawn) | 7%[57.1 µM] | 20µM* | 14% | u | -20% | -55%
Cc1ccc(C(C(=O)NC(C)(C)C)N(CC2CCCO2)C(=O)Cn2nnc(-c3ccc(C)o3)n2)cc1 (stereo not drawn) | 4% | 56µM* | -1% | -4% | 12% | 23%
CCc1sc(NC(=O)COC)nc1-c1ccccc1 | -3% | -6% | 0% | 18µM* | -2% | 11%[57.1 µM]
COc1ccc(NC(=O)N(O)C2(C#N)CCCCC2)cc1 | -3% | x | -5% | -1% | -13% | -15%
CCOC(=O)c1sc(N)c(C(N)=O)c1C | 3%[57.1 µM] | 32µM* | 11% | 24µM* | -6% | -4%[57.1 µM]
COc1cc(/C=C\C(=O)Nc2cc(=O)n(C)c(=O)n2C)cc(OC)c1OC | -3%[57.1 µM] | 25% | -3% | -11% | -6% | 4%[57.1 µM]

Screening data: PubChem BioAssay, National Center for Advancing Translational Sciences (NCATS)
